This excerpt belongs to a sample that is enriched for hits.
AmpC no deterg: inhibitors of E. coli AmpC beta-lactamase without detergent; AID 485341; AmpC nitrocefin hydrolysis, absorbance 480 nm, 0.0001% Triton; 330,000 tested, 0.52% active; P00811; Potency, µM (highest dose often 57.1 µM), without a hit: at the top dose activity change, negative = inhibition, hits mostly inhibitors;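 note: potency is the fitted concentration of half-maximal effect; plate controls were no compound for no effect and no enzyme for full effect; nearly all actives have a fitted effect of over 20% in size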
Target sequence (P00811 whole entry, looked up): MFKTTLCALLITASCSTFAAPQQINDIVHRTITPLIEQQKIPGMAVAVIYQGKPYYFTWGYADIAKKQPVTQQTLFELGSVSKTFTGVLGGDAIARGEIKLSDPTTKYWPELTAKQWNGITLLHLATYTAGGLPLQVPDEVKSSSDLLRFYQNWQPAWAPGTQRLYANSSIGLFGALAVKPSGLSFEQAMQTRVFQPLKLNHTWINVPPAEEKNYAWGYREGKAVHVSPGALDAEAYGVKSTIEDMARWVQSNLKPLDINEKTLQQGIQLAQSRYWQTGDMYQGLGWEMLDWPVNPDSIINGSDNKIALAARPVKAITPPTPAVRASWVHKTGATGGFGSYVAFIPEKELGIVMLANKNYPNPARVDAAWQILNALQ
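20 mM phosphate pH 7.0 + 0.01% (detergent screen) or 0.0001% Triton X-100; 5.3 nM AmpC reagent; cpd preinc 15 min RT; nitrocefin (800 uM stock) to start; A480 q20 s × 4 min; Activity was normalised to no-enzyme and no-compound control wells.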
Shiga inhibitor: Shiga toxin inhibition; AID 2315; 290,000 tested, 9.2% active; Vero cells, Shiga toxin protein synthesis inhibition reporter; inhibition, % at 38.7 µM; in the data active = inhibition mostly above about 28%, no sharp cut-off; inactive = mostly below about 43%; note: 0% is about no effect
AMA1 RON2 block: inhibitors of Plasmodium falciparum AMA1-RON2 interaction; Potency, µM (doses to about 58.2 µM), for inactives: at the top dose activity change, negative = inhibition, usual class: inhibitors; AID 720542; AlphaScreen AMA1-biotinylated RON2 peptide binding; 360,000 tested, 0.2% active;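 note: potency is the fitted concentration of half-maximal effect; 0% = vehicle wells and -100% = peptide control; nearly all actives have a fitted effect of over 45% in size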
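AMA1 (3D7) with his tag at 25 nM final met compounds first, then biotinylated RON2 peptide at 25 nM; detection used donor plus acceptor beads, 10 µg/mL apiece, read by AlphaScreen after 30 min at room temperature.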
AmpC inh detg: inhibitors of E. coli AmpC beta-lactamase with detergent. P00811. AmpC hydrolysis of nitrocefin, absorbance 480 nm, 0.01% Triton. Potency, µM (series often up to 114 µM), without a hit: at the highest dose activity change, negative = inhibition, most hits filed as inhibitors. 370,000 tested, 0.041% active. AID 485294;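 note: potency is the fitted concentration of half-maximal effect; 0% = no-compound wells and -100% = no-enzyme wells; nearly all actives have a fitted effect of over 25% in size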
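20 mM phosphate pH 7.0 + 0.01% (detergent screen) or 0.0001% Triton X-100; 5.3 nM AmpC reagent; cpd preinc 15 min RT; nitrocefin (800 uM stock) to start; A480 q20 s × 4 min; Activity was normalised to no-enzyme and no-compound control wells.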
CHX counter: affects cycloheximide protein synthesis inhibition readout, counter-screen. cell reporter, cycloheximide protein synthesis inhibition counterscreen. max response, %. 300,000 tested, 12% active; in the data active = max response mostly above about 13%, no sharp cut-off; inactive = mostly below about 14%; note: read at 38.3 µM for the half of the compounds with a filed dose; 0% is about no effect
SARS PLP yeast: blocks SARS-CoV papain-like protease in a yeast assay; S. cerevisiae expressing SARS-CoV PLpro, growth rescue; Potency, µM (titrated, usually from 32.9 µM), without a hit: at the highest dose activity, positive = growth rescue, usual class: activators; 330,000 tested, 0.19% active; AID 485353; calls by dose curve; note: potency is the fitted concentration of half-maximal effect; 0% is about no effect; nearly all actives have a fitted effect of over 55% in size
Active calls of the source: *; ? = inconclusive; . = not tested or not shown; + = active, no number; [ ] = another dose, or the depositor's remark. Unless noted, calls come from the whole dose curve; as a rule, active = well fitted curve in the direction sought with a large enough effect; inconclusive = small, poorly fitted or top-dose-only effect, or another doubt; inactive = no such curve, though single readings can be large; an effect the other way counts as inactive or inconclusive.

SMILES | AmpC no deterg | Shiga inhibitor | AMA1 RON2 block | AmpC inh detg | CHX counter | SARS PLP yeast
CCOc1ccc(CN(CCO)CCO)cc1[N+](=O)[O-] | -14% | -14 | -15% | -3% | 2 | -2%
NC(=O)c1ccccc1NC(=O)Nc1cccc2ccccc12 | -24% | 15 | 5% | 3% | 36* | 0%
Cc1nn(Cc2ccccc2)c(C)c1/C=N/NC(=O)c1ccccc1O | -30% | 99* | 120% | 2% | 42* | -2%
CC(=O)NC(CCS(C)(=O)=O)C(=O)Nc1ccccc1Cl (centres undefined) | -4% | -12 | 0% | 1% | 11 | 7%
Cc1ccc(Cn2c(Sc3nccc(C)n3)nc3c2c(=O)[nH]c(=O)n3C)cc1 | -2% | -2 | -3% | ? | 1 | 4%
COc1ccccc1NC(=O)c1cc2ccccc2o1 | -12% | 64* | 16% | 2% | 39* | -18%
CCCCCCn1cc(CN2CC(N(C)CCC)CS2(=O)=O)nn1 (centres undefined) | . | . | -13% | . | . | .
N#CCC(=N)N1CCN(c2ccccc2)CC1 | -33% | 53* | -8% | 0% | 13 | -5%
O=C(COC(=O)c1ccccc1F)c1ccc(-n2nncc2-c2ccco2)cc1 | -26% | 40 | -14% | ? | 21* | 9%
CCOC(=O)C1CCCN(C(=O)c2ccccc2[N+](=O)[O-])C1 (centres undefined) | 3% | 4 | 9% | -12% | -1 | 1%
COc1cc(OC)cc(C(=O)Nc2ccc(S(=O)(=O)Nc3onc(C)c3C)cc2)c1 | . | . | . | 11% | . | .
CCOC(=O)c1c(SCC(=O)Nc2nccs2)nc(C)c(C)c1C | -26% | 36* | 40% | 2% | 26* | -3%
O=C(Nc1cc([N+](=O)[O-])ccc1O)c1cccc(C(=O)Nc2cc([N+](=O)[O-])ccc2O)c1 | -24% | -4 | 0% | ? | -1 | -11%
CC(Oc1ccc(Cl)cc1Cl)C(=O)Nc1cccc(O)c1 (centres undefined) | -15% | 43 | 22% | 4% | 31* | -5%
C/C(=N\NC(=O)CNc1ccc(F)cc1)c1cc2ccccc2o1 | -33%[11.4 µM] | 22 | 13% | -5% | 8 | 0%
COc1cccc(/C=N/Nc2ccccc2C(=O)O)c1O | -16% | 64* | 11% | 1% | 47* | 0%
Cc1cccc2cc(C(c3nnnn3CC3CCCO3)N3CCc4ccccc4C3)c(=O)[nH]c12 (centres undefined) | -5% | 17 | 17% | -10% | -4 | ?
CCCNC(=O)c1ccc(COc2ccc(Cl)cc2)o1 | 12% | -2 | 0% | -5% | 6 | -7%
Cc1cccc(Nc2nnc(SCC(=O)Nc3ccccc3[N+](=O)[O-])s2)c1 | -34% | -4 | -14% | ? | 2 | 20%
Cc1cccc(NC(=O)COc2ccccc2)c1 | -21% | 129* | 2% | ? | 33* | -2%
O=C(NC1CCCCCCC1)c1ccco1 | -20% | 43* | -5% | 2% | 18* | -12%
CC(=O)Nc1cccc(NC(=O)c2ccco2)c1 | -20% | 14 | -1% | 3% | -2 | 0%
CCCCCOc1ccc(Cn2ccnc2)cc1[N+](=O)[O-] | -4% | 64* | -4% | 1% | 13 | -17%
Cc1ccc(NC(=S)N(CCN2CCCCC2)Cc2ccco2)cc1 | 2% | 11 | -2% | -9% | -1 | -5%
COc1ccccc1N1CCN(C(=O)/C=C/c2ccc3c(c2)OCO3)CC1 | 48% | -21 | 3% | -3% | -2 | 0%
SMILES | AmpC no deterg | Shiga inhibitor | AMA1 RON2 block | AmpC inh detg | CHX counter | SARS PLP yeast
N#Cc1ccc(-c2ccccc2)nc1SCCN1CCOCC1 | 75% | -15 | -26% | -8% | 6 | 3%
O=C(CSc1nnc2ccccn12)Nc1ccc2c(c1)OCO2 | -12%[11.4 µM] | 31 | 1% | ? | 18* | 0%
COc1ccc(-n2c(=S)[nH]c3ccc(C)cc3c2=O)cc1 | . | . | 27% | . | . | .
CC(=O)c1ccc(NC(=O)C(C)NCc2ccccc2Cl)cc1 (centres undefined) | -9% | 23 | -8% | 9% | 24* | -1%
O=S(=O)(NCc1cc(-c2ccccc2)no1)c1ccc(Cl)cc1 | -18% | -13 | 2% | 1% | 1 | 0%
Cc1ccc(NC(=O)COC(=O)C2CC2C)c(S(=O)(=O)N2CCCCC2)c1 (centres undefined) | -16% | 15 | 0% | -19% | -3 | -2%
COc1ccc(C(=O)NCC(=O)OCc2ccc([N+](=O)[O-])cc2)cc1 | -7% | -10 | -4% | ? | -8 | -1%
O=C(COC(=O)c1cc2ccccc2oc1=O)Nc1cccc(S(=O)(=O)N2CCCCCC2)c1 | -17% | 64* | -13% | -8% | 27* | 6%
CCOCCCNC(=O)C1CCC(CNS(=O)(=O)c2ccc(NC(C)=O)cc2)CC1 (centres undefined) | . | . | . | 7% | . | .
Cc1cccc(C(=O)Nc2ccc(N3CCN(S(C)(=O)=O)CC3)cc2)c1 | 0% | 73* | 0% | -5% | 22* | 1%
CCc1ccc(C(=O)COC(=O)c2cccs2)cc1 | -28% | 52 | 64% | -2% | 23* | -4%
N#CCC(=N)N1CCN(c2ccccc2Cl)CC1 | 0.32µM* | + | -2% | 4% | -1 | -5%
C=C1CCN([C@H](C(=O)Nc2ccc(OC)cc2)C(C)C)S(=O)(=O)c2ccccc21 | -21% | 25 | 5% | 0% | 4 | -2%
Cn1ncc(Br)c1C(=O)Nc1ccc(Br)cn1 | -4% | -2 | 8% | -3% | -3 | -5%
COC(=O)c1ccccc1NC(=O)Nc1cc(C(C)(C)C)on1 | -29% | 34 | 2% | -7% | 40* | 1%
CCN(CC)C(=O)c1cccc(-c2csc(C(C)(O)c3cccc(OC)c3)n2)c1 (centres undefined) | . | . | -6% | . | . | .
COC(=O)[C@H](CC(C)C)NC(=O)Nc1ccc(F)cc1 | 1% | -10 | 1% | -4% | -3 | 0%
O=C(Nc1cccnc1N1CCOCC1)c1cc2ccccc2oc1=O | -4% | 47* | 19% | -13% | 26* | -2%
CC(C)(C)c1ccc(NC(=O)COC(=O)CCN2C(=O)c3cccc([N+](=O)[O-])c3C2=O)cc1 | -1% | 7 | -1% | -8% | 18* | -4%
CC(C)(C)c1csc(NNC(=O)c2ccc(Br)cc2)n1 | -28% | 94* | 89% | 3% | 40* | -23%
COC(=O)c1ccc(NC(=O)NC2CCCCC2)cc1 | -21% | 110* | 14%[2.32 µM] | -3% | 41* | 15%
Cc1ccc(N=C2NC(=O)/C(=C/c3cccnc3)S2)cc1C | -3% | 23 | 7% | -4% | 1 | -1%
Cn1c2cc(B(O)O)sc2c2cnn(Cc3c(F)cccc3Cl)c(=O)c21 | 5µM* | . | . | 2.5µM* | . | -2%
O=C(CCc1ccccc1)Nc1ccc(Cl)cn1 | -9% | 134* | -17% | -2% | 46* | ?
C/C(=N\OC(=O)Nc1ccccc1)c1ccc(C)cc1 | . | . | -4% | . | . | .
